# Reference: PubChem BioAssay
# The source made the active and inactive calls. Cut-off read from the data, not from the text of the source, unless noted: active = inhibition above about 80%; inactive = the rest.
# Legend:
# [1] = growth inhibition, single agent or in combination, cell-based, chromothripsis tumors, cisplatin or BGB combos (AID 1671449); conditions: LFS_MB_P medulloblastoma cells;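 note: cells exposed for 96 hours; 0% = vehicle DMSO and 100% = killing by high DMSO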
# [2] = growth inhibition, single agent and combos, cell-based, chromothripsis tumors, cisplatin or BGB combos (AID 1671450); conditions: HDN33 neuroblastoma cells, stronger effect = higher value;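 note: cells exposed to compound for four days; 0% = vehicle DMSO and 100% = cell killing by high DMSO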
# [3] = growth inhibition, single agents and combos, ICB984, cell-based, cisplatin or BGB combos, synergistic combos for chromothripsis tumors (AID 1671451; call rule not given here;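 note: cells exposed for 96 hours before readout; 0% = vehicle DMSO and 100% = killing by high DMSO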); conditions: ICB984 medulloblastoma cells, drug combinations, stronger effect = higher value
# [4] = growth inhibition, single agents and combos, LFS_MB_1R, cell-based, cisplatin or BGB combos, synergistic combos for chromothripsis tumors (AID 1671452); conditions: LFS_MB_1R medulloblastoma cells, stronger effect = higher value;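 note: cells exposed for 96 hours before readout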
# [5] = growth inhibition, single agents and combos, HTB85, cell-based, BGB or cisplatin IC20 combos, synergistic combos for chromothripsis tumors (AID 1671453); conditions: HTB85 osteosarcoma cells, drug combinations, stronger effect = higher value;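 note: cells exposed for 96 hours before readout; 0% = vehicle DMSO and 100% = high DMSO killing control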
# [6] = growth inhibition, single agents and combos, CRL2098, cell-based, BGB or cisplatin IC20 combos, synergistic combos for chromothripsis tumors (AID 1671454); conditions: CRL2098 osteosarcoma cells, drug combinations, stronger effect = higher value;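 note: cells exposed for 96 h before readout; 0% = vehicle DMSO and 100% = killing by high DMSO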
# [7] = growth inhibition, single agents and combos, HD-MB03, cell-based, BGB or cisplatin IC20 combos, synergistic combos for chromothripsis tumors (AID 1671455; in the data active = inhibition above about 83%;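 note: 0% = vehicle DMSO and 100% = high DMSO as cytotoxic control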); conditions: HD-MB03 medulloblastoma cells, stronger effect = higher value
# [8] = growth inhibition, single agents and combos, UWB1.289, cell-based, BGB or cisplatin combos, synergistic combos for chromothripsis tumors (AID 1671456); conditions: UWB1.289 ovarian carcinoma cells, stronger effect = higher value;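 note: cells exposed to compound for four days; 0% = vehicle DMSO and 100% = killing by high DMSO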
# [9] = growth inhibition, single agents and combos, LFS_MB_2R, cell-based, cisplatin combos, synergistic combos for chromothripsis tumors (AID 1671457); conditions: LFS_MB_2R medulloblastoma cells, stronger effect = higher value;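 note: cells exposed to compound for four days before readout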
# [10] = growth inhibition, MDA-MB-436, cell-based, BGB or cisplatin combos, synergistic combos for chromothripsis tumors (AID 1671458; call rule not given here;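 note: cells exposed for 96 hours; 0% = vehicle DMSO and 100% = killing by high DMSO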); conditions: MDA-MB-436 breast carcinoma growth inhibition, drug combinations, stronger effect = higher value
# [11] = UWB1.289_BRCA1 ovarian cancer growth, cell-based, BGB or cisplatin combinations (AID 1671459); conditions: UWB1.289 BRCA1 ovarian carcinoma, drug combinations, stronger effect = higher value
# [12] = drug combination toxicity in non-malignant astrocytes – cell-based, BGB or cisplatin IC20 combos, cytotoxicity control for chromothriptic childhood tumor combination screen (AID 1671460); conditions: Human astrocytes, viability inhibition, drug combinations, at 0.5 µM, stronger effect = higher value;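 note: cells exposed to compounds for 96 hours before viability readout; 0% = vehicle and 100% = killing control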
# [13] = BT084 cell growth, single and combined drugs, ICGC_MB145, cisplatin and BGB IC40 combos (AID 1671461); conditions: BT084 medulloblastoma cells, drug combinations, stronger effect = higher value;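 note: cells exposed to drugs for 96 hours; 0% = vehicle DMSO and 100% = high DMSO full killing control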
# [14] = RCMB18 cell growth, single agent and combined, cisplatin and BGB IC40 combos (AID 1671462); conditions: RCMB18 medulloblastoma cells, stronger effect = higher value;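 note: cells exposed to compound for four days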
# [15] = CRL1545 cell growth, single agent and combined, cisplatin and BGB IC20 combos (AID 1671464); conditions: CRL1545 osteosarcoma cells, stronger effect = higher value;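 note: cells exposed to compound for 96 hours before readout; 0% = vehicle DMSO and 100% = high DMSO killing control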
# [16] = at 0.5 µM, stronger effect = higher value
# [17] = measured here: combination with BGB IC20, at 0.005 µM
# [18] = measured here: combination with BGB IC40, at 0.005 µM
# [19] = measured here: combination with BGB IC40, at 0.05 µM
# [20] = measured here: combination with cisplatin, at 0.5 µM, stronger effect = higher value
# [21] = measured here: combination with cisplatin, at 5 µM, stronger effect = higher value
# [22] = measured here: with BGB IC20 combination, at 0.5 µM
# [23] = measured here: with cisplatin IC20 combination, at 0.5 µM
# [24] = measured here: 5 uM single agent, at 5 µM
# [25] = measured here: combination with cisplatin, at 0.5 µM
# [26] = measured here: combination with cisplatin, at 5 µM
# [27] = measured here: with BGB IC20, at 0.5 µM
# [28] = measured here: with BGB IC20, at 5 µM
# [29] = measured here: with cisplatin IC20, at 0.5 µM
# [30] = measured here: with cisplatin IC20, at 5 µM
# [31] = measured here: combination with BGB at IC20, at 0.5 µM
# [32] = measured here: combination with cisplatin at IC20, at 0.5 µM
# [33] = measured here: combo with BGB at IC20, at 0.5 µM
# [34] = measured here: combo with cisplatin at IC20, at 0.5 µM
# [35] = measured here: inhibition with BGB combination, at 0.05 µM
# [36] = measured here: inhibition with cisplatin combination, at 0.05 µM
# [37] = measured here: BGB combination, at 0.5 µM
# [38] = measured here: BGB combination, at 5 µM
# [39] = measured here: cisplatin combination, at 0.5 µM
# [40] = measured here: cisplatin combination, at 5 µM
# [41] = BGB combination, concentration series, at 5 µM
# [42] = cisplatin combination, concentration series, at 5 µM
# [43] = measured here: combo with BGB IC20
# [44] = measured here: combo with cisplatin IC20
# [45] = cisplatin combination, at 0.5 µM
# [46] = measured here: BGB IC40 combination 0.05 uM, at 0.05 µM
# [47] = measured here: BGB IC40 combination, at 0.05 µM
compound,measurement,setting,value
Cc1c(Br)cc(NCC(=O)N/N=C/c2cc([N+](=O)[O-])ccc2O)cc1Br,inhibition,[1]; [16],4.38% (inactive)
same,inhibition,[1]; [17],-17.6%
same,inhibition,[1]; [18],-32.2%
same,inhibition,[1]; [19],-25.9%
same,inhibition,[1]; [20],-13.3%
same,inhibition,[1]; [21],49.2%
same,inhibition,"[2]; BGB combo, at 5 µM",40.5%
same,inhibition,[2]; at 0.5 µM,-0.34% (inactive)
same,inhibition,"[2]; cisplatin combo, at 5 µM",36.1%
same,inhibition,[2]; [22],-9.6%
same,inhibition,[2]; [23],14.3%
same,inhibition,"[2]; single agent, at 5 µM",47.8%
same,inhibition,"[3]; BGB IC20 combo, at 0.005 µM",-14%
same,inhibition,"[3]; BGB IC40 combo, at 0.005 µM",-19.6%
same,inhibition,"[3]; BGB IC40 combo, at 0.05 µM",-0.825%
same,inhibition,[3]; at 0.5 µM,-30.2% (inactive)
same,inhibition,"[3]; cisplatin combo, at 0.05 µM",-3.64%
same,inhibition,"[3]; cisplatin combo, at 0.5 µM",-27.9%
same,inhibition,"[3]; cisplatin combo, at 5 µM",-29.5%
same,inhibition,[3]; [24],-33%
same,inhibition,[4]; at 0.5 µM,-22.2% (inactive)
same,inhibition,[4]; [19],-11.7%
same,inhibition,[4]; [25],-16.8%
same,inhibition,[4]; [26],13.4%
same,inhibition,[5]; at 0.5 µM,-6.09% (inactive)
same,inhibition,[5]; [27],-1.02%
same,inhibition,[5]; [28],19.1%
same,inhibition,[5]; [29],-24.4%
same,inhibition,[5]; [30],5.29%
same,inhibition,"[5]; single agent, at 5 µM",37.4%
same,inhibition,[6]; at 0.5 µM,-42.4% (inactive)
same,inhibition,[6]; [31],-43.9%
same,inhibition,[6]; [32],-25%
same,inhibition,[7]; at 0.5 µM,-7.25% (inactive)
same,inhibition,[7]; [33],1.43%
same,inhibition,[7]; [34],-13.4%
same,inhibition,[8]; at 0.5 µM,5% (inactive)
same,inhibition,[8]; [35],-18.4%
same,inhibition,[8]; [36],-10.8%
same,inhibition,[9]; at 0.5 µM,-13% (inactive)
same,inhibition,[9]; [25],-18.6%
same,inhibition,[9]; [26],-37.8%
same,inhibition,[10]; at 0.5 µM,-18.5% (inactive)
same,inhibition,[10]; [37],-10.2%
same,inhibition,[10]; [38],25.8%
same,inhibition,[10]; [39],-39%
same,inhibition,[10]; [40],38.4%
same,inhibition,[11]; [41],59.1%
same,inhibition,[11]; at 0.5 µM,2.01% (inactive)
same,inhibition,[11]; [42],60.8%
same,inhibition,[12],9.92% (inactive)
same,inhibition,[12]; [43],11.5%
same,inhibition,[12]; [44],17.7%
same,inhibition,[13]; at 0.5 µM,-9.67% (inactive)
same,inhibition,[13]; [45],-1.86%
same,inhibition,"[13]; cisplatin combination, at 5 µM",27.3%
same,inhibition,[13]; [46],-3.3%
same,inhibition,"[13]; single agent, at 5 µM",6.62%
same,inhibition,[14]; at 0.5 µM,-19% (inactive)
same,inhibition,"[14]; cisplatin combo, at 5 µM",25.8%
same,inhibition,[14]; [47],-28.4%
same,inhibition,[14]; [25],22%
same,inhibition,"[14]; single agent, at 5 µM",8.19%
same,inhibition,[15]; at 0.5 µM,-4.87% (inactive)
same,inhibition,[15]; [22],-10.5%
same,inhibition,[15]; [23],-4.39%
same,inhibition,"[15]; single agent, at 0.05 µM",-22.9%
same,inhibition,"[15]; single agent, at 5 µM",44.6%
O=C(CCCCCCC(=O)NO)NO,inhibition,[1]; [16],-16.3% (inactive)
same,inhibition,[1]; [17],3.43%
same,inhibition,[1]; [18],-7.94%
same,inhibition,[1]; [19],-3.7%
same,inhibition,[1]; [20],-17.1%
same,inhibition,[1]; [21],37.5%
same,inhibition,"[2]; BGB combo, at 5 µM",16.4%
same,inhibition,[2]; at 0.5 µM,-16.1% (inactive)
same,inhibition,"[2]; cisplatin combo, at 5 µM",-6.26%
same,inhibition,[2]; [22],-13.7%
same,inhibition,[2]; [23],-21.3%
same,inhibition,"[2]; single agent, at 5 µM",-0.771%
same,inhibition,"[3]; BGB IC20 combo, at 0.005 µM",-20.4%
same,inhibition,"[3]; BGB IC40 combo, at 0.005 µM",-41.1%
same,inhibition,"[3]; BGB IC40 combo, at 0.05 µM",-25.8%
same,inhibition,[3]; at 0.5 µM,-27% (inactive)
same,inhibition,"[3]; cisplatin combo, at 0.05 µM",-30.8%
same,inhibition,"[3]; cisplatin combo, at 0.5 µM",-31.2%
same,inhibition,"[3]; cisplatin combo, at 5 µM",-49.1%
same,inhibition,[3]; [24],-5.09%
same,inhibition,[4]; at 0.5 µM,-25% (inactive)
same,inhibition,[4]; [19],-41%
same,inhibition,[4]; [25],-39.7%
same,inhibition,[4]; [26],-49.3%
same,inhibition,[5]; at 0.5 µM,-16.4% (inactive)
same,inhibition,[5]; [27],-21.4%
same,inhibition,[5]; [28],7.58%
same,inhibition,[5]; [29],-13.1%
same,inhibition,[5]; [30],-1.96%
same,inhibition,"[5]; single agent, at 5 µM",8.05%
same,inhibition,[6]; at 0.5 µM,-49.2% (inactive)
same,inhibition,[6]; [31],-52%
same,inhibition,[6]; [32],-0.415%
same,inhibition,[7]; at 0.5 µM,-7.45% (inactive)
same,inhibition,[7]; [33],-12.8%
same,inhibition,[7]; [34],-0.883%
same,inhibition,[8]; at 0.5 µM,-11.1% (inactive)
same,inhibition,[8]; [35],12.4%
same,inhibition,[8]; [36],-20.9%
same,inhibition,[9]; at 0.5 µM,7.53% (inactive)
same,inhibition,[9]; [25],-13.9%
same,inhibition,[9]; [26],4.86%
same,inhibition,[10]; at 0.5 µM,-5.23% (inactive)
same,inhibition,[10]; [37],0.608%
same,inhibition,[10]; [38],5.89%
same,inhibition,[10]; [39],-7.76%
same,inhibition,[10]; [40],14.4%
same,inhibition,[11]; [41],21.1%
same,inhibition,[11]; at 0.5 µM,-7.22% (inactive)
same,inhibition,[11]; [42],38.6%
same,inhibition,[12],-7.15% (inactive)
same,inhibition,[12]; [43],-3.26%
same,inhibition,[12]; [44],-13%
same,inhibition,[13]; at 0.5 µM,-7.26% (inactive)
same,inhibition,[13]; [45],-13%
same,inhibition,"[13]; cisplatin combination, at 5 µM",18.3%
same,inhibition,[13]; [46],-15.2%
same,inhibition,"[13]; single agent, at 5 µM",28.5%
same,inhibition,[14]; at 0.5 µM,-4.15% (inactive)
same,inhibition,"[14]; cisplatin combo, at 5 µM",6.83%
same,inhibition,[14]; [47],-1.04%
same,inhibition,[14]; [25],-1.18%
same,inhibition,"[14]; single agent, at 5 µM",-14.5%
same,inhibition,[15]; at 0.5 µM,-30.5% (inactive)
same,inhibition,[15]; [22],-55.7%
same,inhibition,[15]; [23],-17.9%
same,inhibition,"[15]; single agent, at 0.05 µM",-50.7%
same,inhibition,"[15]; single agent, at 5 µM",-1.16%
